Results on 40 compounds are retold here after PubChem BioAssay (NCATS).

Positions of bridges follow the written chain, without caps; N, C: chain ends. Non-standard residues stand in square brackets, D forms with d. Residues, ends and D or L forms follow the SMILES beside them. ξ: configuration not given here. *: point of attachment. Octanoyl(6-Me) = CCC(C)CCCCC(=O)*; ξThr(3R) = C[C@@H](O)C(N)C(=O)O; dDab = NCC[C@@H](N)C(=O)O; Dab = NCC[C@H](N)C(=O)O

The nature of this test: qHTS profiling of the MIPE4 collection as inhibitors of Plasmodium falciparum (DD2) proliferation (AID 743345). Conditions: P. falciparum Dd2 in erythrocytes, SYBR Green DNA, 72 h; at 28.5 µM (top of the series) unless noted. From the text: Plasmodium falciparum is a virulent malarial parasite that kills 1-2 million people worldwide each year. Transmitted by mosquitoes, the sporozoite form of the parasite enters the blood stream to infect hepatocytes, where they become merozoites that infect red blood cells (erythrocytes). Within erythrocytes, merozoites begin a […] cycle of growth and division, after which the parasite is released to infect new red blood cells. Gametocytes, which form within erythrocytes as well, circulate in the bloodstream and are ingested by the mosquito, thereby completing the life cycle. To profile malarial isolates for differential chemical responses and to identify inhibitors of malarial growth, an assay that measures P. falciparum growth and replication within erythrocytes was employed. This assay uses a DNA binding fluorescent dye (SYBR Green) to detect parasite DNA following cell lysis. Because mature erythrocytes lack DNA, only Plasmodium-derived DNA is detected.
The SYBR Green viability assay was adapted from a method described previously (Plouffe et al., 2008). For screening 3 ul culture medium was dispensed into 1536 well black clear bottom plates (Aurora Biotechnologies) using a Multidrop Combi (Thermo Fisher Scientific Inc.), 23 nL compounds in DMSO were added by a pin tool (Kalypsys), and 5 ul of erythrocytes infected with P. falciparum (0.3% parasitemia, 2.5% hematocrit final concentration) were added. The plates were incubated at 37 C in a humidified incubator in 5% CO2 for 72 h, and 2 ul lysis buffer (20 mM Tris HCl, 10 mM EDTA, 0.16% saponin, 1.6% triton X, 10X SYBR Green I supplied as 10,000X […] by Invitrogen) was added to each well. The plates were mixed for 25 sec with gentle shaking and incubated overnight at room temperature in the dark. The following morning, fluorescence intensity at 485(14) nm excitation and 535(25) nm emission wavelengths was measured on an EnVision (Perkin Elmer) plate reader. Plate reads were normalized relative to the control inhibitor (0.29 uM artemisinin) and vehicle (DMSO) wells present on each plate and then corrected by an algorithm using vehicle-only control plates at the beginning and end of the compound plate stack.
Take `Cc1ccc2nc(NCCN)c3ncc(C)n3c2c1`: the parasite growth remaining, % of DMSO control (lower = more inhibition) amounted to 41.2%. The value for `C=Cc1c(C)c2cc3nc(cc4[nH]c(cc5nc(cc1[nH]2)C(C)=C5CCC(=O)O)c(CCC(=O)OC)c4C)[C@@]1(C)C3=CC=C(C(=O)OC)[C@H]1C(=O)OC` was 5.89%; that for `O=C(O)CCCCCC(=O)NN=C1CCCC1` was 100%. The value for `Cc1cnc(Nc2ccc(CN3CCOCC3)cc2)nc1Nc1cccc(S(=O)(=O)NC(C)(C)C)c1` was 8.36%; that for `COc1ccc(C(C)=O)c(O)c1` was 98.8%. Regarding `COc1ccc(S(=O)(=O)Nc2cccnc2Nc2ccc(O)cc2)cc1`, the parasite growth remaining, % of DMSO control (lower = more inhibition) was 94%. `COC(=O)[C@@H]1CC2=CC(=O)CC[C@]2(C)[C@@]23O[C@@H]2C[C@@]2(C)[C@H](CC[C@@]24CCC(=O)O4)[C@@H]13`: the parasite growth remaining, % of DMSO control (lower = more inhibition) is 87.1%.

`CCCCCCCCCCCC(CC1OC(=O)C1CCCCCC)OC(=O)C(CC(C)C)NC=O` (stereo not given): the parasite growth remaining, % of DMSO control (lower = more inhibition) was determined as 13.8%. The same measure for `O=C(O)CCCCC(CCSCc1ccccc1)SCc1ccccc1` (stereo not given): 96.3%; for `CCC[C@H]1C[C@H](C(=O)N[C@@H]([C@@H]2O[C@@H](SC)[C@@H](O)[C@@H](O)[C@@H]2O)[C@H](C)Cl)N(C)C1`: 36%. Take `OCc1ccccc1O[C@@H]1O[C@H](CO)[C@H](O)[C@H](O)[C@H]1O`: the parasite growth remaining, % of DMSO control (lower = more inhibition) amounted to 96.7%. For the compound `Cn1cc(C2=C(c3c4n(c5ccccc35)CCC(CN)C4)C(=O)NC2=O)c2ccccc21` (stereo not given), the parasite growth remaining, % of DMSO control (lower = more inhibition) is 5.71%. Consider `CNC(=O)c1cccc(-c2ccc3c(N4CCOC[C@H]4C)nc(N4CCOC[C@H]4C)nc3n2)c1`, for which the parasite growth remaining, % of DMSO control (lower = more inhibition) amounted to 17.5%. The value for `CCCNS(=O)(=O)Nc1ncnc(OCCOc2ncc(Br)cn2)c1-c1ccc(Br)cc1` was 99.9%. As to `CC(Cc1ccc(O)c(O)c1)(NN)C(=O)O` (stereo not given), the parasite growth remaining, % of DMSO control (lower = more inhibition) came out at 15.4%. The same measure for `C[N+](C)([O-])CCNc1ccc(NCC[N+](C)(C)[O-])c2c1C(=O)c1c(O)ccc(O)c1C2=O`: 13.5%; for `C[C@H](O)[C@@H]1C(=O)N2C(C(=O)O)=C(S[C@@H]3CN[C@H](CNS(N)(=O)=O)C3)[C@@H](C)[C@@H]12`: 99.1%; for `CC(C=CC1=C(C)CCCC1(C)C)=CC=CC(C)=CC(=O)Nc1ccc(O)cc1`: 6.69% [at 57.5 µM]. The value for `c1cncc(CN2CCC(n3ncc4c(N5CCOCC5)nc(-c5ccc6[nH]ccc6c5)nc43)CC2)c1` was 6.76%; that for `CC(=O)NC(CS)C(=O)O` (stereo not given) was 97.9%. As for `CC(C)NC[C@@H](C(=O)N1CCN(c2ncnc3c2[C@H](C)C[C@H]3O)CC1)c1ccc(Cl)cc1`, the parasite growth remaining, % of DMSO control (lower = more inhibition) worked out at 64.9%. On to `CC(=O)N[C@@H]1[C@H](O[C@@H]2c3ccc(c(Cl)c3)Oc3cc4cc(c3O[C@H]3O[C@H](CO)[C@@H](O)[C@H](O)[C@H]3NC(=O)CCCCCCCC(C)C)Oc3ccc(cc3Cl)C[C@H]3NC(=O)[C@H](N)c5ccc(O)c(c5)Oc5cc(O)cc(c5)[C@H](NC3=O)C(=O)N[C@H]4C(=O)N[C@H]3C(=O)N[C@@H]2C(=O)N[C@@H](C(=O)O)c2cc(O)cc(O[C@H]4O[C@H](CO)[C@@H](O)[C@H](O)[C@H]4O)c2-c2cc3ccc2O)O[C@H](CO)[C@@H](O)[C@@H]1O`, for which the parasite growth remaining, % of DMSO control (lower = more inhibition) stood at 99.1%. Turning to `C[C@@H](Oc1ccc2[nH]nc(C=Cc3cnn(CCO)c3)c2c1)c1c(Cl)cncc1Cl`, the parasite growth remaining, % of DMSO control (lower = more inhibition) amounted to 8.67%. As for `O=c1[nH]c(=O)n([C@H]2C[C@@H](O)[C@@H](CO)O2)cc1F`, the parasite growth remaining, % of DMSO control (lower = more inhibition) was 79.8%.

`CC(C)(O)[C@H]1CC[C@@](C)([C@H]2[C@@H](O)C[C@@]3(C)[C@@H]4C[C@H](O[C@@H]5O[C@H](CO)[C@@H](O)[C@H](O)[C@@H]5O)[C@H]5C(C)(C)[C@@H](O[C@@H]6OC[C@@H](O)[C@H](O)[C@@H]6O)CC[C@@]56C[C@@]46CC[C@]23C)O1`: the parasite growth remaining, % of DMSO control (lower = more inhibition) was found to be 135%. Take `CCC(C(=O)O)C1CCC(C)C(C(C)C(O)C(C)C(=O)C(CC)C2OC3(C=CC(O)[C@@]4(CC[C@](C)(C5CC[C@@](O)(CC)C(C)O5)O4)O3)C(C)CC2C)O1` (stereo not given in full): the parasite growth remaining, % of DMSO control (lower = more inhibition) amounted to 6.02%. Regarding `CCCCCCCCCCCCc1ccc(S(=O)(=O)Nc2nncs2)cc1`, the parasite growth remaining, % of DMSO control (lower = more inhibition) amounted to 92.3%. The value for `FC(F)c1nc2ccccc2n1-c1nc(N2CCOCC2)nc(N2CCOCC2)n1` was 7.94%; that for `O=C(NCc1ccccc1)[C@H](Cc1ccccc1)NC(=O)[C@@H]1O[C@@H]1C(=O)NCCc1ccc(O)cc1` was 44.7%; that for `CCC(C)CCCCC(=O)N[C@@H](CCN)C(=O)NC(C(=O)N[C@H](CCN)C(=O)N[C@@H]1CCNC(=O)C([C@@H](C)O)NC(=O)[C@@H](CCN)NC(=O)[C@@H](CCN)NC(=O)[C@@H](CC(C)C)NC(=O)[C@H](Cc2ccccc2)NC(=O)[C@H](CCN)NC1=O)[C@@H](C)O` (stereo partly drawn) ({Octanoyl(6-Me)}-[Dab][ξThr(3R)][dDab][dDab][Dab]F[dL][dDab][dDab][ξThr(3R)]; lactam 4-C) was 124%. The same measure for `NC(=O)Nc1sc(-c2ccc(F)cc2)cc1C(N)=O`: 8.68%; for `CC(=O)C1=C(O)C=C2Oc3c(C(C)=O)c(O)c(C)c(O)c3C2(C)C1=O` (stereo not given): 97.8%; for `Cc1cncc2cccc(S(=O)(=O)N3CCCN(C(=O)CN)C[C@@H]3C)c12`: 89.9%. The value for `CCNC(=O)c1cc2c(-c3cc(OCCN4CCCC4)c(Cl)cc3Cl)nc(N)nc2s1` was 9.23%; that for `COC1=C2C[C@@H](C)C[C@H](OC)[C@@H](O)[C@@H](C)C=C(C)[C@H](OC(N)=O)[C@@H](OC)C=CC=C(C)C(=O)NC(=CC1=O)C2=O` was 5.64%. For `C[C@@H]1CC[C@@]2(OC1)OC1CC3C4CC=C5CC(O)CCC5(C)C4CCC3(C)C1[C@@H]2C` (stereo not given in full), the parasite growth remaining, % of DMSO control (lower = more inhibition) worked out at 97.8%. For the compound `CC[C@@]1([C@@H]2O[C@@H]([C@H]3O[C@@](O)(CO)[C@H](C)C[C@H]3C)C[C@H]2C)CC[C@H]([C@]2(C)CC[C@]3(C[C@H](O)[C@@H](C)[C@@H]([C@@H](C)[C@@H](OC)[C@H](C)C(=O)O)O3)O2)O1`, the parasite growth remaining, % of DMSO control (lower = more inhibition) came out at 5.25% [at 9.64 µM].

For `CNC(=O)Nc1ccc(-c2nc(N3CC4CCC(C3)O4)c3cnn(C4CCC5(CC4)OCCO5)c3n2)cc1`, the parasite growth remaining, % of DMSO control (lower = more inhibition) was determined as 7.38%. In the case of `CN1C(C(=O)Nc2ccccn2)=C(O)c2sc(Cl)cc2S1(=O)=O`, the parasite growth remaining, % of DMSO control (lower = more inhibition) came out at 86.4%. Regarding `Cn1cc(C=CC(=O)c2cccc(F)c2)cc1C=CC(=O)NO`, the parasite growth remaining, % of DMSO control (lower = more inhibition) came to 90.9%.
